# The whole screen tested about 340,000 compounds, of which about 3,300 (0.97%) were called active.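 How the source made its calls: active means maximum activity change below -70%; inconclusive means maximum activity change from -70% to -50%; inactive means maximum activity change above -50%.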 The entries come from a sample that favours actives as a whole.
# Test system: Potassium voltage-gated channel subfamily H member 2, brain isoform KCNH2 3.1 (human)
# Assay: qHTS for Inhibitors of KCHN2 3.1: Mutant qHTS
# Details: U2OS KCNH2 3.1, thallium flux FluxOr; stronger effect = lower value
# Summary of the method: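 Kinetic fluorescence (2 min after stimulation buffer) measures Tl+ influx through KCNH2 3.1 expressed by viral transduction in U2OS cells; the rate constant is normalized against DMSO controls serving as positive and negative references.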
# On the % scale 0 is the no-effect control and ±100 the full control effect.
row,Compound,activity change
1,CC1=C(C(=O)N2CCOCC2)CC(CC(=O)NCC2CCCCC2)C(=O)N1Cc1ccc(F)cc1 (centres undefined),-12.1% (inactive)
2,COc1ccc(C(=O)NCCn2nc(C)cc2C)cc1OC1CCN(C(C)=O)CC1,12.7% (inactive)
3,Cc1ccc(C(=O)N/C(=C/C=C/c2ccccc2)C(=O)NCc2ccco2)cc1,-38.2% (inactive)
4,C=CCNC(=O)/C(=C\c1cccc([N+](=O)[O-])c1)NC(=O)c1ccccc1,-8.85% (inactive)
5,COc1ccc2c(CN3CCN(S(=O)(=O)c4cccs4)CC3)cc(=O)oc2c1,-11.7% (inactive)
6,COc1ccccc1NC(=O)C1=C(C)Nc2nc3ccccc3n2C1c1cccs1 (centres undefined),1.01% (inactive)
7,O=C(CSc1nnc(-c2ccccn2)n1-c1ccccc1)Nc1ccc2c(c1)OCO2,2.89% (inactive)
8,C=CCn1c(SCC(=O)NC)nnc1C12CC3CC(CC(C3)C1)C2,-75% (active)
9,CC(=NNC(N)=O)C1CC2CCC1CC2 (centres undefined),0.306% (inactive)
10,CCOC(=O)C(=Cc1ccccc1)C(=O)c1ccccc1,-13.1% (inactive)
11,CNC(=O)/C(=C\C=C\c1ccccc1)NC(=O)c1ccc([N+](=O)[O-])cc1,-78.9% (active)
12,CN1CCN(CCNC(=O)Nc2ccc([N+](=O)[O-])cc2)CC1,4.38% (inactive)
13,CCc1c(N=O)c(-c2ccccc2)n(O)[n+]1[O-],-12.8% (inactive)
14,C[C@H]1CN([C@@H](C)CO)C(=O)CCCn2cc(nn2)CO[C@@H]1CN(C)C(=O)Nc1ccccc1,13.1% (inactive)
15,O=C(c1ccc(OC2CCN(Cc3ccccn3)CC2)cc1)N1CCCCCC1,10% (inactive)
16,Cc1ccc(COc2ccc(/C=N/NC(=O)CN3CCCCC3)cc2)cc1,-108% (active)
17,CC12C(=O)N(c3ccccc3)C(=O)C1C(c1ccccc1)N1CCCN12 (centres undefined),2.73% (inactive)
18,Cc1noc(C)c1NC(=O)N(C)C[C@@H]1Oc2cc(Br)ccc2S(=O)(=O)N([C@@H](C)CO)C[C@H]1C,-17.2% (inactive)
19,O=C(c1ccc(Cl)c([N+](=O)[O-])c1)N1CCN(c2ccccc2)CC1,9.67% (inactive)
20,Cn1c(SCC(=O)N2CCOCC2)nnc1-c1ccc(NC(=O)c2ccccc2F)cc1,7.57% (inactive)
21,CCN(C(=O)COC(=O)Cc1c(F)cccc1Cl)c1c(N)n(Cc2ccccc2)c(=O)[nH]c1=O,-102% (active)
22,CN1OC[C@@H]2CN(C(=O)c3ccc(-c4ccccc4)cc3)[C@H](c3ccc(-c4cccc(F)c4)cc3)C[C@@H]21,-5.34% (inactive)
23,CC1(C)Cc2c(C#N)c(SCc3nc4ccccc4[nH]3)nc(N3CCOCC3)c2CO1,1.1% (inactive)
24,C[C@@H]1CN([C@@H](C)CO)S(=O)(=O)c2ccc(C#Cc3cccc(F)c3)cc2O[C@H]1CN(C)S(=O)(=O)c1cn(C)cn1,7.52% (inactive)
25,C[C@@H]1CN([C@H](C)CO)C(=O)c2cc(Br)cnc2O[C@@H]1CN(C)Cc1cncnc1,6.02% (inactive)
26,CN(C)C(CNC(=O)c1cc(Br)c(Br)s1)c1ccco1 (centres undefined),-1.59% (inactive)
27,O=C(Nc1cccc(NC(=O)c2ccccc2[N+](=O)[O-])c1)c1ccccc1Cl,-165% (active)

row,Compound,activity change
1,Cc1cccc(C)c1NC(=O)N1CC(C)OC(C)C1 (centres undefined),-192% (active)
2,CC(C)N=C1CCCC1C(=S)SSC(=S)C1CCCC1=NC(C)C (centres undefined),8.25% (inactive)
3,COc1ccccc1C(c1nnnn1C(C)(C)C)N1CCN(Cc2ccccc2)CC1 (centres undefined),5% (inactive)
4,CCOc1ccc(N(C)Cc2cc(=O)oc3ccc(OC)cc23)cc1,-0.899% (inactive)
5,Cc1csc(=O)n1CCC(=O)OCC(=O)Nc1ccc(N2CCOCC2)cc1,26.4% (inactive)
6,COc1ccc(OC)c(C(=O)NC2CCCc3c2cnn3-c2cc(C)cc(C)c2)c1 (centres undefined),-6.38% (inactive)
7,Nc1nonc1-n1nnc(C(=O)N/N=C\c2ccncc2)c1CN1CCCCC1,-0.869% (inactive)
8,COc1ccccc1C(CNC(=O)c1cccc(S(=O)(=O)Nc2ccc(F)cc2)c1)N(C)C (centres undefined),0.933% (inactive)
9,CSCCC(NC(=O)COc1ccccc1)C(=O)N1CCN(c2cccc(C(F)(F)F)c2)CC1 (centres undefined),-70% (active)
10,O=C(N/C(=C\c1ccc([N+](=O)[O-])cc1)C(=O)N1CCOCC1)c1cccc(Br)c1,-83.4% (active)
11,COCCN1Cc2cccc(C(=O)Nc3ccccc3OC)c2C1=O,-4.17% (inactive)
12,Cc1cc(-c2ccc(C)c(S(=O)(=O)Nc3ccc(S(N)(=O)=O)cc3)c2)on1,6.07% (inactive)
13,N#Cc1cccc(Nc2c3c(nc4ccccc24)CCCC3)c1,-94.8% (active)
14,CN1OC[C@@H]2CN(S(=O)(=O)c3cccc(C(F)(F)F)c3)[C@H](c3ccc(-c4cc5ccccc5o4)cc3)C[C@@H]21,-6.35% (inactive)
15,COc1ccccc1OCCNC(=O)c1cc([N+](=O)[O-])cc([N+](=O)[O-])c1,-8.81% (inactive)
16,C#CCN(C[C@@H]1[C@@H](OC(=O)NC2CC2)[C@@H](OC(=O)NC2CC2)Cn2c(=O)ccc(=O)n21)S(=O)(=O)c1ccc(C)cc1,0.102% (inactive)
17,O=C(CN1CCCCC1)Nc1ccccc1C(=O)NC1CC1,-2.8% (inactive)
18,O=C(CN1CCN(C(=O)c2cccc(F)c2)CC1)Nc1ccccc1F,-0.253% (inactive)
19,COc1ccc(N)cc1NC(=O)CN1CCOCC1,1.24% (inactive)
20,COC(=O)[C@H]1C[C@H](OC(=O)NCc2ccccc2)[C@@]2(O)CN(S(=O)(=O)c3ccc(C)cc3)CC2[C@H]1C(=O)OC (some centres undefined),2.28% (inactive)
21,O=C(O)c1c(NC(=O)N2CCCC2)sc2c1CCCC2,-0.215% (inactive)
22,Cc1ccc(S(=O)(=O)N2C[C@H]3n4c(=O)ccc(=O)n4C[C@H](OC(=O)NC4CCCC4)[C@@]3(O)C2)cc1,-5.45% (inactive)
23,Cc1ccc(S(=O)(=O)N2CCOCC2)cc1NC(=O)c1ccncc1,0.781% (inactive)
24,CSc1ccc(NC(=O)N2CC(C)OC(C)C2)cc1 (centres undefined),8.24% (inactive)
25,COc1ccc(C[C@H]2CN3C(=NC[C@H]3C)N2CCNC(=O)CCC2CCCCC2)cc1,-109% (active)
26,CCOC(=O)c1c(NC(=S)SC)sc(C(=O)N2CCc3ccccc3C2)c1C,-4.73% (inactive)
27,CCCN1Cc2cccc(C(=O)NCc3ccccc3)c2C1=O,-73.5% (active)

# Source: PubChem BioAssay AID720553 (National Center for Advancing Translational Sciences (NCATS), 2013)
